In experiment [1] the test system is Zika virus NS2B-NS3 protease (unlinked complex). As to the kind of experiment: Primary screen GU Rhodamine qHTS for Zika virus inhibitors: Unlinked NS2B-NS3 protease assay (AID 1347159). Further: nearly all actives have a fitted effect of over 60% in size. The method, boiled down:
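Enzyme 25 nM in Tris-HCl pH 8.0 + 0.01% Tween 20; compounds up to 114 microM, 15 min RT dark; + Rhod110 substrate 1.5 microM; read t0 and 15 min; delta fluorescence → % inhibition → 4-parameter Hill fit.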
In general terms: Quantitative high-throughput screening tests each substance at several concentrations.

Experiment [2] concerns Zika virus NS2B-NS3 protease (linked construct). As to the kind of experiment: Primary screen NINDS Rhodamine qHTS for Zika virus inhibitors (AID 1347160). Further: nearly all actives have a fitted effect of over 55% in size. The method, boiled down:
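Enzyme (25 nM, linked NS2B-NS3) was preincubated 15 min with compound in 10 mM Tris-HCl pH 8.0, 0.01% Tween 20. Rhodamine110 substrate (1.5 microM) was then added and fluorescence read at start and after 15 min.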

Among the data in PubChem BioAssay (NCATS) are Potency, activity change, negative = inhibition and outcome values, retold here.

Inconclusive results are not listed. Values without a mark were called inactive. Calls of active or inactive are those of the source. The call rests on the fitted dose curve; in most records, active means well fitted inhibition curve with a large enough effect; inconclusive means small, poorly fitted or top-dose-only effect; inactive means no such curve, though single readings can be large or run the other way.
On the % scale 0 is the no-effect control and ±100 the full control effect.

For `CC12CCC(C(OC3OC(COC4OCC(O)(CO)C4O)C(O)C(O)C3O)C1)C(C)(C)O2` (stereo not drawn), the Potency entry in experiment [1] and in experiment [2] was “inactive” throughout.
For `CC(C)(C)Nc1nc(Nc2ccc(C(N)=O)cc2)cc(N)c1C#N`, the Potency result in experiment [1] and in experiment [2] was “inactive” in each case.
For the compound `CC(NC(=O)CCc1nc2ccccc2c(=O)[nH]1)c1ccccc1` (stereo not drawn), the Potency result in experiment [1] and in experiment [2] was “inactive” in each case.
Take `Cc1cc2c(F)c(Oc3ncnn4cc(OCC(C)O)c(C)c34)ccc2[nH]1` (stereo not drawn): the Potency result in experiment [1] and in experiment [2] was “inactive” each time.
For the compound `CC(C)c1nnc(-c2ccc(-c3ccccc3)nc2)n1-c1cccc2nonc12`, the Potency entry in experiment [1] and in experiment [2] was “inactive” in each case.
In the case of `O=C1CCC(=O)N(O)CCCCCNC(=O)CCC(=O)N(O)CCOCCNC(=O)CCC(=O)N(O)CCCCCN1`, the Potency entry in experiment [1] and in experiment [2] was “inactive” throughout.
Regarding `COC(=O)CC(C)(O)CC(=O)OCc1ccc(O[C@@H]2O[C@H](CO)[C@@H](O)[C@H](O)[C@H]2O)cc1` (stereo partly drawn), the Potency entry in experiment [1] and in experiment [2] was “inactive” throughout.
As for `C#CC[C@H](c1nc2cc(Cl)ccc2c(=O)n1Nc1ccccc1)N(CCCN)C(=O)c1cccc(Cl)c1F`, the Potency result in experiment [1] and in experiment [2] was “inactive” each time.
As to `CCNCc1nc2c(N)nc3ccccc3c2n1CC(C)(C)O`, the Potency result in experiment [1] and in experiment [2] was “inactive” each time.
Turning to `CCCCC1CCN(CCCC(=O)c2ccccc2C)CC1`, the Potency result in experiment [1] and in experiment [2] was “inactive” each time.
Consider `N#Cc1ccc(-c2cnc3[nH]cc(NC(=O)c4cccnc4)c3c2)cc1`, for which the Potency result in experiment [1] and in experiment [2] was “inactive” each time.
With `C[C@@H]1O[C@@H](O[C@H]2[C@@H](OC(=O)[C@]34CCC(C)(C)CC3C3=CCC5[C@@]6(C)C[C@H](O)[C@H](O[C@@H]7O[C@H](C(=O)O)[C@@H](O)[C@H](O)[C@H]7O)[C@@](C)(C(=O)O)C6CC[C@@]5(C)[C@]3(C)CC4)OC[C@H](O)[C@@H]2O)[C@H](O)[C@H](O)[C@H]1O[C@@H]1OC[C@@H](O)[C@H](O)[C@H]1O` (stereo partly drawn), the Potency result in experiment [1] and in experiment [2] was “inactive” in each case.
For `COc1cc2c(cc1OC)-c1[nH]nc(Nc3cccc(F)c3)c1C2`, the Potency entry in experiment [1] and in experiment [2] was “inactive” in each case.
As for `Cc1ccc(C(=O)N(CCCN)C(c2oc3cc(Cl)ccc3c(=O)c2Cc2ccccc2)C(C)C)cc1` (stereo not drawn), the Potency result in experiment [1] and in experiment [2] was “inactive” in each case.
As for `O=C(NCc1cccc(O)c1)c1cc2cc(F)ccc2[nH]1`, the Potency result in experiment [1] and in experiment [2] was “inactive” in each case.
For `Cc1cc(O)c(-c2ccc([C@@H](C)CN(C)C)cc2)c2c1[nH]c(=O)c1sccc12`, the Potency entry in experiment [1] and in experiment [2] was “inactive” each time.
In the case of `O=C(/C=C/c1ccc(O)cc1)OC1[C@H](O)CC(O)(C(=O)O)C[C@H]1O` (stereo partly drawn), the Potency entry in experiment [1] and in experiment [2] was “inactive” each time.
On to `O=C(O)[C@@H]1C[C@H]2C[C@@H](CCc3nn[nH]n3)CC[C@H]2CN1`, for which the Potency result in experiment [1] and in experiment [2] was “inactive” throughout.
As to `CC(C)C1=CC2C(CC[C@]2(C)O)[C@](C)(O)CC1` (stereo partly drawn), the Potency entry in experiment [1] and in experiment [2] was “inactive” throughout.
As for `CN(C)CCCCC(=O)Nc1ccc(NC(=S)NC(=O)c2ccc(C(C)(C)C)cc2)cc1`, the Potency result in experiment [1] and in experiment [2] was “inactive” each time.
Turning to `CC(/C=C/C1=CC2=CC(=O)C(C)(O)C(O)C2=CO1)=C\C(C)CCO` (stereo not drawn), the Potency entry in experiment [1] and in experiment [2] was “inactive” in each case.
`CC(=O)O[C@@H]1[C@@H](O)[C@H](C)O[C@@H](O[C@H]2[C@@H]3C=CO[C@@H](O[C@@H]4O[C@H](CO)[C@@H](O)[C@H](O)[C@H]4O)[C@@H]3[C@@]3(CO)O[C@@H]23)[C@@H]1OC(=O)/C=C/c1ccccc1`: the Potency result in experiment [1] and in experiment [2] was “inactive” in each case.
Take `O=C(CN1C(=O)C2(CCCC2)NCC1c1cc(F)cc(F)c1)Nc1ccc2c(c1)CC1(C2)C(=O)Nc2ncccc21` (stereo not drawn): the Potency result in experiment [1] and in experiment [2] was “inactive” each time.
Regarding `CN=C(N)NCCCCC/C=C(/C)CC(C)C1OC(=O)C(C)C(O)/C=C/C(C)C(O)CC(O)C(C)C(O)CCC(C)C(O)CC2(O)OC(CC(OC(=O)CC(=O)O)CC(O)CC(O)C(C)C(O)/C(C)=C/CCC1C)CC(O)C2O` (stereo not drawn), the Potency entry in experiment [1] and in experiment [2] was “inactive” each time.
Turning to `C[C@@H]1O[C@@H](O[C@H]2[C@H](O)[C@@H](O[C@@H]3O[C@H](CO)[C@@H](O)[C@H](O[C@@H]4O[C@H](CO)[C@@H](O)[C@H](O)[C@H]4O)[C@H]3O)[C@H](O[C@H]3CC[C@@]4(C)C(=CC[C@@H]5C4CC[C@@]4(C)C5C[C@@H]5OC6(CC[C@@](C)(CO[C@@H]7O[C@H](CO)[C@@H](O)[C@H](O)[C@H]7O)O6)[C@@H](C)[C@@H]54)C3)O[C@@H]2CO)[C@H](O)[C@H](O)[C@H]1O` (stereo partly drawn), the activity change, negative = inhibition in experiment [1] is 33% [at 19.1 µM]. For the same compound, in experiment [2], the outcome is “inactive [at 10.7 µM]”.
For the compound `COc1cc2ncnc(Nc3ccc(O)cc3)c2cc1OC`, the Potency result in experiment [1] and in experiment [2] was “inactive” each time.
Take `CC(=O)N[C@H]1[C@H](O[C@H]2CC[C@@]3(C)C(CC[C@]4(C)C3CC=C3[C@@H]5CC(C)(C)CC[C@]5(C(=O)OC5OCC(O)C(O)C5O)CC[C@]34C)C2(C)C)O[C@H](COC2OC(C)C(O)C(OC3OC(C)C(O)C(O)C3O)C2O)[C@@H](O)[C@@H]1O` (stereo partly drawn): the Potency entry in experiment [1] and in experiment [2] was “inactive” each time.
Turning to `CSc1ccc(C(=O)N[C@@H]2CCCC[C@@H]2NC(=O)CNC(=O)c2cc(C(F)(F)F)ccc2NC(=O)NC(C)C)cc1`, the Potency entry in experiment [1] and in experiment [2] was “inactive” throughout.
As for `CC(C)=CCC[C@](C)(O[C@@H]1O[C@H](CO[C@@H]2O[C@H](CO)[C@@H](O)[C@H](O)[C@H]2O)[C@@H](O)[C@H](O)[C@H]1O)C1CC[C@]2(C)[C@@H]1[C@H](O)CC1[C@@]3(C)CC[C@H](O[C@@H]4O[C@H](CO)[C@@H](O)[C@H](O)[C@H]4O[C@@H]4O[C@H](CO)[C@@H](O)[C@H](O)[C@H]4O)C(C)(C)[C@@H]3CC[C@]12C` (stereo partly drawn), the Potency entry in experiment [1] and in experiment [2] was “inactive” each time.
